# 3CLpro inhibitor = SARS-CoV 3CLpro protease inhibitors, primary screen, biochemical, quenched FRET; recombinant SARS-CoV 3CLpro, quenched FRET peptide cleavage; 290,000 tested, 0.14% active; inhibition, % at 6 µM; in the data active = inhibition above about 12%
# Anthrax LF prot = Bacillus anthracis LF protease inhibitors, primary screen, biochemical, multiplex microsphere, MLPCN library | Lethal factor (Bacillus anthracis), P15917 | multiplex microsphere protease cleavage assay | inhibition, % at 10 µM | 360,000 tested, 0.12% active; also: plate controls were buffer without enzyme for full effect and enzyme alone for no effect
# BoNT F protease = BoNT/F light chain protease inhibitors, primary screen, biochemical, flow cytometry, MLPCN library. 360,000 tested, 0.22% active. Botulinum neurotoxin type F light chain protease (Clostridium botulinum). inhibition, % at 10 µM. Multiplex microsphere protease cleavage assay; in the data active = inhibition above about 35%, passing the limit was not always enough; inconclusive = no clear call, values can overlap the other calls; also: plate controls were buffer without enzyme for full effect and enzyme alone for no effect
# Autofluor counter = counter-screen for toxin protease inhibitors: compound fluorescence; 360,000 tested, 3.1% active; compound autofluorescence counterscreen, microsphere flow cytometry; hits give high values; fluorescence intensity (concentration not given with the values); in the data active = fluorescence intensity above about 16000; inconclusive = no clear call, values can overlap the other calls
# BoNT-A LC inh2 = BoNT/A light chain protease inhibitors, primary screen, biochemical, flow cytometry, MLPCN library; multiplex microsphere protease substrate cleavage; AID 588499, 2011; 360,000 tested, 0.17% active; Botulinum neurotoxin type A light chain protease (Clostridium botulinum A str. ATCC 3502); inhibition, % at 10 µM; also: plate controls were buffer without enzyme for full effect and enzyme alone for no effect
# Numbers without * were called inactive; ? = inconclusive; · = no result shown. Only some compounds are listed: those with a hit (about 3.5% of all), similar ones and a draw of the others. Rule as the data show it, unless noted: active = inhibition above about 30%; inconclusive = no clear call, values can overlap the other calls; inactive = below that.
SMILES,3CLpro inhibitor,Anthrax LF prot,BoNT F protease,Autofluor counter,BoNT-A LC inh2
Cn1c(C2CC(=O)N(Cc3ccccc3)C2)nc2ccccc21 (configuration not stated),-4,-9,-7,6439,-1
O=C1C2CC=CCC2C(=O)N1CC(=O)N(Cc1ccccc1)C1CCS(=O)(=O)C1 (configuration not stated),1,-4,4,22395*,1
CC(C)c1ccc(-c2nnn(CCC(=O)O)n2)cc1,1,-2,0,16264*,0
O=C(NC(=S)NCCN1CCOCC1)c1cccc(Cl)c1,-4,1,-2,22268*,-1
CC(=O)c1cccc(OCC(O)CN2CCN(C(=O)c3ccco3)CC2)c1 (configuration not stated),1,-3,-9,3602,-3
CC12CN(C(=O)c3ccc(Cl)cc3)C3(C#N)CC1CCC23C (configuration not stated),2,-1,-12,22214*,?
O=C(NNC(=O)c1ccco1)c1cccc([N+](=O)[O-])c1,-2,2,38*,4513,-1
O=C(COc1ccc(Br)cc1)NCCCn1ccnc1,4,0,2,5430,1
CN1CCN(c2c(F)cc3c(=O)c(C(=O)O)cn(CCF)c3c2F)CC1,0,·,·,·,·
O=C(OCC#CCSc1nc2ccccc2o1)c1ccco1,2,-10,2,22148*,?
CCOC(=O)N1CCN(C(=S)NC(=O)c2ccnn2C)CC1,1,0,-4,2314,0
COc1ccc(OC)c(NC2c3ncccc3C(=O)N2Cc2ccco2)c1 (configuration not stated),-2,-5,-10,16912*,-2
CC(C)NC(=O)CN1CCN(C(c2cc3ccccc3o2)c2nnnn2C(C)(C)C)CC1 (configuration not stated),·,1,7,5431,0
Cc1cc(Oc2cccc3c2S(=O)(=O)N(C2CCCC2)CC(COCc2ccccc2)O3)cc(C)c1C (configuration not stated),·,-6,1,3059,-1
CCC(C)[C@H](NC(=O)NC1CCN(Cc2ccccc2)CC1)C(=O)OC (some centres not stated),-1,2,3,22325*,2
COCCCNC(=O)CCn1c(=O)c2ccccc2n(CC(=O)Nc2ccc(C)cc2C)c1=O,3,-2,-2,2295,0
COc1ccc(-c2nnc(SCC(=O)N3CCCCC3)o2)cc1OC,2,2,-14,6606,1
OCCN(Cc1ccccc1)Cc1ccccc1Cl,0,-3,-1,23592*,?
c1ccc(Cn2c(NCc3ccco3)nc3ccccc32)cc1,5,3,5,22272*,?
O=C(c1ccccc1F)N(Cc1cccs1)C1CCS(=O)(=O)C1 (configuration not stated),4,0,4,6039,0
CS(=O)(=O)Nc1ccccc1C(=O)Nc1cc(Cl)cc(Cl)c1,2,-2,-3,20510*,-2
COC(=O)CC/C(C)=N\Nc1ccc([N+](=O)[O-])cc1[N+](=O)[O-],7,0,0,21329*,-1
COC(=O)c1c(NC(=O)Cc2cccs2)sc(C)c1C,-2,-5,-11,21860*,-6
O=C(Nc1ccc2c(c1)nc1n2CCOC1)C1CCCCC1,0,-2,-4,8237,1
O=C(NCCc1ccccc1)c1cc2ncc(Br)cn2n1,5,2,0,2715,1
SMILES,3CLpro inhibitor,Anthrax LF prot,BoNT F protease,Autofluor counter,BoNT-A LC inh2
Cc1onc(-c2c(F)cccc2Cl)c1C(=O)NC1=NCCS1,0,1,-4,7911,0
Cc1cc(C)n2nc(C(=O)Nc3ccc4c(c3)OCO4)cc2n1,4,-5,0,22219*,2
Cc1ccc(NC(=O)CSc2nc3ccccc3c(=O)n2CCCC(=O)N2CCCC2)cc1,3,-3,-3,22956*,-1
O=C(CNC(=O)c1ccccc1C(=O)O)c1ccccc1,0,3,3,22929*,0
Cc1cc(C)c(C#N)c(N2CCN(Cc3ccc4c(c3)OCO4)CC2)n1,4,-4,?,2740,0
CCC(C)(C)n1nnnc1C(c1cc2cc(OC)ccc2[nH]c1=O)N1CCc2ccccc21 (configuration not stated),-14,1,0,16186*,2
CC1CC(=O)N(CC(=O)NCc2ccco2)c2ccccc2S1 (configuration not stated),-7,-1,-3,23847*,-2
CS(=O)(=O)c1ccc(N2CCN(C3CC(=O)NC3=O)CC2)cc1 (configuration not stated),2,-1,-4,2732,0
COc1ccc(N(Cc2cc3ccccc3[nH]c2=O)S(C)(=O)=O)cc1,-3,-2,6,6388,0
Cc1cc(/C(O)=C2\C(=O)C(=O)N(CCN(C)C)C2c2ccncc2)ccc1OCc1ccccc1 (configuration not stated),-5,1,-4,1992,0
COCC(=O)Nc1ccc(S(=O)(=O)NCCc2ccccc2)cc1,-1,-1,-2,16357*,0
CCOC(=O)c1ccc(N2C(=O)CC(N3CCN(Cc4ccccc4)CC3)C2=O)cc1 (configuration not stated),-1,-6,-2,2513,0
COc1ccc(OC)c(NC(=O)c2ccc(CN3CCc4ccccc4C3)cc2)c1,-2,6,-10,3889,0
O=C(Nc1ccccc1N1CCCCC1)c1ccccc1F,-3,-2,-5,23407*,-1
Cc1c(NC(=O)NCc2ccccc2)c(=O)n(-c2ccccc2)n1C,3,-2,2,22336*,2
Cc1nnc2ccc(N3CCC4(CC3)OCCO4)nn12,-2,-1,2,23146*,?
CCc1ccc(-c2nc(CN3CCCC(C(=O)NCCc4ccc(OC)c(OC)c4)C3)c(C)o2)cc1 (configuration not stated),-1,-6,2,21829*,?
COc1ccc(OC)c(NC(=O)CSc2nc3ccccc3c(=O)n2CCNC(C)=O)c1,-8,1,-4,20543*,-3
COc1ccc(-c2cn3cccnc3n2)cc1NC(=O)C(C)C,-3,-5,2,4448,0
CC1Oc2ccccc2N(CC(=O)N2CCCCCC2)C1=O (configuration not stated),-2,-2,-3,5138,-5
COc1ccc(CNC(=O)C2CCCN(Cc3nc(-c4cccc(C)c4)oc3C)C2)cc1 (configuration not stated),1,-1,2,2740,0
Cc1ccc(CC(NC(=O)c2ccccc2)C(=O)NCC(=O)O)cc1 (configuration not stated),1,-1,4,22985*,2
O=C(O)CCn1c(SCCOc2ccccc2)nc2ccccc21,-9,3,?,4065,-2

# Screening data from PubChem BioAssay.
